Compound activity as filed in PubChem.
GC-A act – GC-A (human) enzyme activation; hit rate 0.14% among 370,000; activation, % at 10 µM; P16066; AID 1671463; HEK293 GC-A cells, cGMP TR-FRET, EC30 ANP; 0% at EC30 ANP, 100% saturating ANP; in the data active = activation above about 40%
Rin1-Abl PPI inh – blocks binding of human Rin1 to Abl. hit rate 0.4% among 360,000. P00519+Q13671. inhibition, % at 7.35 µM. TR-FRET Rin1/Abl binding, biochemical; in the data active = inhibition above about 5%, passing the limit was not always enough
CaV13 ICDI inh – Disruptors of the CACNA1D IQ motif to Ca2+-dependent inactivation inhibitor domain association, primary screening, Förster resonance energy transfer in intact living …. HEK cells, CFP/YFP FRET ICDI-IQ, plate reader, 10 min; percent FRET-ratio fall versus neutral wells. inhibition, % at 12.3 µM. hit rate 0.098% among 340,000. AID 743397;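 active = mean replicate inhibition of at least 30% and at least 1% of replicates passing that level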;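 also: 0% = median of the neutral control wells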
GC-B act – GC-B (human) receptor activation | P20594 | hit rate 0.11% among 370,000 | HEK293-GC-B cells, CNP EC30, cGMP TR-FRET; 0% at EC30 CNP, 100% saturating CNP | activation, % at 10 µM | AID 1920062;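 active = activation at 10 µM reaching about 35% in either raw or pattern-adjusted values, limit read from the data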
Rin1 Abl conf – Rin1-Abl interaction inhibition confirmation; hit rate 49% among 1,300; TR-FRET Rin1-Abl binding, purified proteins; shares compounds with Rin1-Abl PPI inh; inhibition, % at 7.35 µM; AID 602124
GFP quencher – counter-screen for Rin1-Abl inhibitors: GFP fluorescence quenchers; shares compounds with Rin1-Abl PPI inh; inhibitors/quenchers counterscreen; inhibition, % at 6.75 µM; hit rate 8.5% among 1,300; AID 602125;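 also: ABL1-eGFP fusion protein alone without its partner RIN1-SBP; 0% = protein with vehicle and 100% = wells lacking protein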
GFP quench DR – GFP fluorescence interference dose response; shares compounds with Rin1-Abl PPI inh; GFP fluorescence interference/quenching counterscreen; IC50, µM; 230 tested, under 10 active; call rule not given here;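 also: ABL1-eGFP fusion protein alone without its RIN1 binding partner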
Active calls of the source: *; / = no result shown; ! = not active in a repeat. Most compounds without a hit are left out; they make up all but 0.67% or so of the library. Rule as the data show it, unless noted: active = inhibition above about 6.5%; inactive = the rest.

SMILES | GC-A act | Rin1-Abl PPI inh | CaV13 ICDI inh | GC-B act | Rin1 Abl conf | GFP quencher | others
COc1cc(/C=C2\CC/C(=C\c3cc(OC)c(OC)c(OC)c3)C2=O)cc(OC)c1OC | 5 | -3 | -31 | 9 | / | /
Cn1c2ccccc2c(=O)c2ccc(F)cc21 | 3 | 0 | 186* | 7 | / | /
CCOC(=O)N1CCN(CCC(=O)Nc2cccc(Br)c2)CC1 | 0 | 6.2*! | -3 | 3 | 0 | 1
O=C1Nc2cccnc2N(C(=O)CCl)c2ccccc21 | 5 | 43* | -14 | 5 | -1 | 0
Cc1nc2cc(C(=O)N3CCN(C(=O)C(C)(C)C)CC3)ccc2n1C1CCCC1 | 2 | / | / | -4 | / | /
CCCCC[C@@H]1C=C(C(=O)O)[C@H](c2ccc(Cl)cc2)N1S(=O)(=O)c1ccc(C)cc1 | -3 | 8.2* | -5 | 4 | -3 | 0
CC(C)(C)NC(=O)C(c1cccnc1)N(C(=O)c1cccs1)c1ccc(C(C)(C)C)cc1 (stereo not drawn) | -22 | / | / | -17 | / | /
OCC1(CCOc2ccccc2)CCN(Cc2ccncc2)CC1 | 5 | 12* | -20 | 2 | 12* | -2
O=C(NC1(O)C(=O)c2ccccc2C1=O)c1ccccc1 | 0 | 28* | 0 | -4 | 29* | 2 | GFP quench DR=>68
CCCN(CCC)S(=O)(=O)c1ccc(C(=O)NCc2ccc3c(c2)OCO3)cc1 | 4 | 6.3* | -4 | 2 | -1 | 2
O=C(NC1CCCC1)c1cc(S(=O)(=O)N2CCCC2)ccc1Cl | 2 | 7.6* | / | 8 | -1 | 0
COc1ccccc1CNc1nc(NCCNC(C)=O)c2sccc2n1 | 1 | 19* | -9 | -2 | 15* | 0
CC1(C)C(=O)OC(c2c(F)c(F)c(F)c(F)c2F)C2(CCCCC2)C1=O (stereo not drawn) | 1 | 7.5* | 0 | 0 | -2 | 1
COC(=O)c1cc(-c2cc3ccccc3s2)c(=O)n2c1CCC2 | 6 | / | / | -2 | / | /
CCOC(=O)N1CCN(C(=O)C[C@H]2C[C@@]3(C(=O)OC)C(=C[C@H](COCc4ccccc4)O[C@@H]3C)N(CCc3ccc(OC)c(OC)c3)C2=O)CC1 | 6 | / | / | 6 | / | /
CCN1CCc2c(sc(NC(=O)Cc3ccccc3)c2C(N)=O)C1 | 3 | 4 | -1 | 1 | / | /
COc1ccc(C(=O)Nc2cc(Cl)ccc2C(=O)O)cc1 | -4 | 2 | -7 | -4 | / | /
COc1ccc(CNC(=O)CSc2nc3c([nH]2)c(=O)n(C)c(=O)n3C)cc1 | 1 | / | / | 3 | / | /
CCC(=O)NC(c1ccco1)c1cc(Br)c2cccnc2c1O (stereo not drawn) | 3 | 7.9* | -5 | 6 | 8.1* | 4
S=c1[nH]nc(-c2ccc(Br)cc2)n1-c1ccc(Br)cc1 | -2 | -3 | -5 | -7 | / | /
CCOc1ccc(S(=O)(=O)N2CCN(C)CC2)c(C)c1C | 4 | 5.8* | 0 | -3 | 0 | -1
Cc1ccc(-n2c(=O)c3sccc3n(CC(=O)N3CCCC3)c2=O)cc1 | 3 | 5.8* | -12 | 2 | -3 | 0
CCOC(=O)[C@@]12CCCC3=C1N(CCC3)C(=O)[C@H]2CC(=O)N1CCN(C(=O)C2CC2)CC1 | 0 | / | / | 14 | / | /
O=C1CN(C(=O)COc2ccccc2)CCN1 | 3 | 8.5* | -7 | 3 | 0 | -1
Cc1ccccc1NC(=O)COc1ccccc1C | -1 | -2 | -6 | -2 | / | /
SMILES | GC-A act | Rin1-Abl PPI inh | CaV13 ICDI inh | GC-B act | Rin1 Abl conf | GFP quencher | others
O=c1c(CO)cc(CO)cc(CO)c1O | -2 | 31* | -3 | 1 | 30* | 13*
COc1ccc(CN(CCN2CCOCC2)C(=O)c2cccc(F)c2)cc1OC | 2 | / | / | -5 | / | /
O=C1CSc2ccc(C(=O)N3CCCC(C(=O)N4CCOCC4)C3)cc2N1 (stereo not drawn) | -5 | / | / | -6 | / | /
CCCCN(C)C(=O)c1ccc2c(c1)S(=O)(=O)c1ccccc1C2=O | 3 | 10* | -3 | 8 | -3 | 2
CC(=O)c1ccc(NC(=O)c2ccc(S(=O)(=O)N3CCCC3)cc2)cc1 | 5 | -1 | / | -1 | / | /
CN(C)c1ccc(-c2[nH][nH]c(=O)c2NC(=O)c2ccccn2)cc1 | -1 | 34* | -2 | -4 | 11* | 0
COc1ccc2c(c1)CNC2CS(=O)(=O)NCc1ccccc1 (stereo not drawn) | -5 | / | / | -4 | / | /
COc1cccc(N/N=C/c2cccc(Br)c2O)c1 | 2 | -2 | -2 | 3 | / | /
CC(NC(=O)C(=O)c1cn(CC(=O)N2CCCC2)c2ccccc12)c1ccccc1 (stereo not drawn) | 4 | 0 | -13 | 4 | / | /
O=C1CCC([N+](=O)[O-])C(c2ccc(Br)cc2)N1 (stereo not drawn) | 2 | 11* | -6 | 0 | 8.1* | -1
C#CCOCCOCCOCCNc1nc(N2CCN(C(=O)CCCCCCCCCCNC(=O)Cn3cc(C[C@@H](C)O)nn3)CC2)nc(N2CCN(C(=O)CCCCCCCCCCNC(=O)[C@@H]([C@H](C)O)n3cc(C)nn3)CC2)n1 | / | 5 | / | / | / | /
COC(=O)C1CN(Cc2ccc(OC)cc2)CCS(=O)(=O)N1Cc1ccc(OC)cc1 (stereo not drawn) | -6 | / | / | -8 | / | /
COc1cc(C2C=C(Nc3ccccc3)C(=O)N2c2ccccc2)ccc1O (stereo not drawn) | -2 | 7.1* | -3 | -6 | -3 | -1
NC(=S)N/N=C/c1ccc2ccccc2c1 | 1 | -3 | / | -7 | / | /
COc1ccc(C2C3=C(CC(C)(C)CC3=O)Oc3ncn(CCO)c(=N)c32)cc1OC (stereo not drawn) | 1 | 14* | / | 4 | 1 | 0
CN(C)C(=O)COC(=O)c1ccccc1Nc1ccc(SC(F)F)cc1 | 42* | 0 | -4 | 1 | / | /
Cc1cccc(-n2c(N)c(-c3nc4ccccc4n3C)c3nc4ccccc4nc32)c1 | 10 | 12* | -21 | 3 | -3 | -2
